Source: PubChem (several laboratories)
In the library only some 3.1% were active in any assay of this set; here they are far more common.
MEKK2 WT-MEK5: modulators of MEK5 binding to wildtype MEKK2, primary screen, biochemical, multiplex bead flow cytometry, Alexa488-MEK5; Mitogen-activated protein kinase kinase kinase 2 (Homo sapiens), Q9Y2U5; Alexa488-MEK5 binding to MEKK2 WT; actives lie on both sides; binding response (% of control), % at 10 µM; 1.1% of 290,000 active; AID 1531, 2009; in the data active = binding response below about 67% or above about 130%
UBC13 polyUb: UBC13 polyubiquitin chain formation inhibitors, primary screen, biochemical, TR-FRET, uHTS; Ubiquitin-conjugating enzyme E2 N (Homo sapiens), P61088; inhibition, % at 20 µM; 0.47% of 330,000 active; in the data active = inhibition above about 45%, passing the limit was not always enough
Target sequence (P61088 whole entry, looked up): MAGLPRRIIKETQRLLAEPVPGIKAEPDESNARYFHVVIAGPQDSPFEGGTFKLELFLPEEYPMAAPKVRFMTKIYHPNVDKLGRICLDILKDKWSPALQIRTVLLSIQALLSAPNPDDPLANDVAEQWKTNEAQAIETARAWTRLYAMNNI
ATG4B inhibitor: ATG4B protease inhibitors, primary screen, biochemical, fluorescence, uHTS. inhibition, % at 8.33 µM. ATG4B cleavage of LC3-PLA2, NBD-HPC fluorescence, 1 h. 0.51% of 340,000 active; in the data active = inhibition above about 40%
Target sequence (Q9Y4P1 whole entry, looked up): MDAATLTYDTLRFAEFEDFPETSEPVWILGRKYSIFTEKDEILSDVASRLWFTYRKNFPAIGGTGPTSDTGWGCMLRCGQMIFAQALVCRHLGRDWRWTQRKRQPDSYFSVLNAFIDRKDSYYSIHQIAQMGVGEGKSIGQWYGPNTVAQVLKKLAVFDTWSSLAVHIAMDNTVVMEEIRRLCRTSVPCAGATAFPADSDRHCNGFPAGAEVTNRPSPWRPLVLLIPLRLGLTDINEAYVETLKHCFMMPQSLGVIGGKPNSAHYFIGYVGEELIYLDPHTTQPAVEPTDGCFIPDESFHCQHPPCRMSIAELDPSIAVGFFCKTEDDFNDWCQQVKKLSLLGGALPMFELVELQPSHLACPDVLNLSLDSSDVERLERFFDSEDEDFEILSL
MEKK2 mut-MEK5: MEK5 binding signal on mutant MEKK2 PB1, primary screen, biochemical, multiplex bead flow cytometry, Alexa488-MEK5; Alexa488-MEK5 binding to MEKK2 mutant; percent response, % at 10 µM; 0.35% of 290,000 active; AID 1530, 2009; in the data active = percent response above about 24%, passing the limit was not always enough
PREPL inh: PREPL enzyme inhibitors, primary screen, biochemical, fluorescence polarization; 0.68% of 320,000 active; inhibition, % at 5.96 µM; Prolyl endopeptidase-like (Homo sapiens), Q4J6C6; recombinant PREPL, fluorescence polarization activity-based probe; in the data active = inhibition above about 43%;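 also: 0% = enzyme with DMSO and 100% = wells lacking enzyme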
MEKK3 PB1 HTS: modulators of MEKK3-MEK5 PB1 binding, primary screen, biochemical, wildtype MEKK3, multiplex bead flow cytometry, Alexa488-MEK5; Mitogen-activated protein kinase kinase kinase 3 (Homo sapiens), Q99759; bead-based flow cytometry, Alexa488-MEK5 binding to MEKK3; actives lie on both sides; 0 = blocked by unlabeled MEK5, 100 = vehicle; binding response (% of control), % at 10 µM; 1.4% of 290,000 active;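 active = binding response more than 3 SD above or below the average of its plate-row segment, actives on both sides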;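 also: Alexa488 bead fluorescence after subtracting the streptavidin-only scavenger bead signal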
MEKK2wt confirm: modulators of MEK5 binding to wildtype MEKK2, confirmation, biochemical, single concentration, multiplex bead flow cytometry; shares compounds with MEKK3 PB1 HTS; Alexa488-MEK5 binding to MEKK2 WT; actives lie on both sides; binding response (% of control), % at 10 µM; 2.4% of 5,900 active; in the data active = binding response below about 16% or above about 210%; inactive = in between
MEKK2mut confirm: mutant MEKK2 PB1-MEK5 binding signal retest – biochemical, single concentration, multiplex bead flow cytometry, confirmation; shares compounds with MEKK3 PB1 HTS; Alexa488-MEK5 binding to MEKK2 mutant; percent response, % at 10 µM; 2% of 5,900 active; AID 1893, 2009; in the data active = percent response mostly above about 71%, no sharp cut-off; inactive = mostly below about 38%;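 also: higher means compound restores mutant binding toward wildtype level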
MEKK3-MEK5 inh: MEKK3 wild-type PB1 binding to MEK5, inhibitors, confirmation, biochemical, bead multiplex flow cytometry, single concentration, wildtype | shares compounds with MEKK3 PB1 HTS | Alexa488-MEK5 binding to MEKK3; stronger effect = lower value | binding response (% of control), % at 10 µM | 1.8% of 5,900 active;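 active = binding response below 72% of control, or above a set upper limit, though filed actives all read lower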;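 also: 100% = DMSO only wells and 0% = binding blocked by excess unlabeled MEK5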
Numbers without * were called inactive; / = no result shown; [ ] = dose if it differs, or a comment.

SMILES	MEKK2 WT-MEK5	UBC13 polyUb	ATG4B inhibitor	MEKK2 mut-MEK5	PREPL inh	MEKK3 PB1 HTS	MEKK2wt confirm	MEKK2mut confirm	MEKK3-MEK5 inh
Cc1cccc(N2CCN(C(=O)c3ccccc3OCc3c(C)noc3C)CC2)c1C	/	-1	-4	/	19	/	/	/	/
COc1ccc(Nc2cc(C(=O)NCc3ccco3)c3ccccc3n2)c(OC)c1	107	-8	2	1	16	133*	99	0	101
CC(C)(C)n1nnnc1C(c1cccnc1)N(Cc1ccccc1)Cc1cccs1 (stereo unspecified)	2.0*[inhibitor]	1	19	-21	7	2.0*[inhibitor]	101	-4	102
CCN1CCN(Cc2ccc(NC(=O)c3ccc(C)c(NC(=O)c4cccc(-c5cn[nH]c(=O)c5)c4)c3)cc2C(F)(F)F)CC1	169*	43	-11	29*	-2	108	143	20	99
Cc1ccc(S(=O)(=O)N(C)C)cc1NC(=O)C(C)OC(=O)c1cc[n+]([O-])cc1 (stereo unspecified)	/	13	2	/	4	/	/	/	/
CCCCSc1cc(=O)[nH]c(N)n1	81	-2	6	-20	20	70*[inhibitor]	101	-4	106
COc1ccc(OCC(O)CNCCOc2ccccc2OC)c(C(C)(C)C)c1 (stereo unspecified)	147*	21	-6	25*	39	112	128	12	103
O=C(O)c1ccc(/C=N/NC(=O)C2CC2(c2ccccc2)c2ccccc2)cc1 (stereo unspecified)	117	-23	/	5	0	153*	95	-7	98
Oc1ccccc1-c1cc(-c2ccccc2)n[nH]1	/	25	-3	/	-41	/	/	/	/
Cc1nn(CCC#N)c2nc(-c3ccccc3)cc(C(F)(F)F)c12	93	16	-9	2	1	103	/	/	/
CC(C(=O)NCCc1ccc(F)cc1)N1CCN(Cc2ccccc2)CC1 (stereo unspecified)	104	3	-19	7	1	104	/	/	/
NC(=O)c1ccccc1NC(=O)c1cc(S(=O)(=O)N2CCCCC2)ccc1N1CCOCC1	/	10	-3	/	12	/	/	/	/
Cc1ccc(S(=O)(=O)NCC(=O)OCC(=O)c2ccc(Cl)s2)cc1	99	-6	0	-3	-4	98	/	/	/
CCC[C@@H]1C[C@@H](C(=O)N[C@@H](C2O[C@H](SC)[C@H](O)[C@@H](O)[C@H]2O)[C@H](C)Cl)N(C)C1 (stereo partly specified)	54	-6	0	1	5	50*[inhibitor]	97	-6	101
COc1ccccc1NC(=O)C(C)OC(=O)c1nc2nc(C)cc(C)n2n1 (stereo unspecified)	/	2	-8	/	4	/	/	/	/
O=c1c(Cl)c(Cl)cnn1Cc1nnc(-c2ccc(Cl)cc2)o1	87	/	8	-5	/	96	/	/	/
CCCCNC(=S)Nc1ccc(-c2nc3ccc(C)cc3s2)cc1	105	-8	2	0	4	134*	105	3	107
CN1CCN(CCCNC(=O)c2ccc(/C=C3/Sc4ccccc4N(Cc4cccc(Cl)c4)C3=O)cc2)CC1	224*	/	7	65*	/	108	209*	73*	110
O=C(COC(=O)CCC(=O)c1ccc(F)cc1)NCc1ccco1	87	3	2	-8	0	74*[inhibitor]	102	-5	101
O=c1cc(CSc2ccc(Cl)cc2)nc(-c2ccncc2)[nH]1	100	-6	-1	-5	-10	102	/	/	/
COc1cc(/C=N/NC(=O)C[n+]2ccccc2)cc(OC)c1OC(C)=O	60*[inhibitor]	9	-2	-30	1	73*[inhibitor]	86	-11	82
O=C(O)c1ccccc1C=NN1CCCCCC1	/	/	-1	/	/	/	/	/	/
CC(C)CC(=O)Nc1c2c(nn1-c1cccc(Cl)c1)CS(=O)(=O)C2	105	6	-3	5	0	106	/	/	/
COc1ccc(Cl)cc1NC(=O)NC1CCCCC1	91	3	8	-13	21	81*[inhibitor]	93	-4	96
CN(C)C(=O)/C(C#N)=C\c1cc(Br)c(Sc2ccc(Cl)cc2)o1	105	/	6	2	7	132*	103	4	103
SMILES	MEKK2 WT-MEK5	UBC13 polyUb	ATG4B inhibitor	MEKK2 mut-MEK5	PREPL inh	MEKK3 PB1 HTS	MEKK2wt confirm	MEKK2mut confirm	MEKK3-MEK5 inh
Cc1ccc(C)c(-n2cc(CNCCCn3cccn3)c(-c3ccccc3)n2)c1	108	7	17	1	1	99	/	/	/
CC(Cc1cccnc1)NC(=O)c1ccccc1OC1CCN(S(C)(=O)=O)CC1 (stereo unspecified)	97	-5	5	-4	1	100	/	/	/
Cc1ccccc1OCC(O)CNC1CCC(NCC(O)COc2ccccc2C)CC1 (stereo unspecified)	219*	38	-4	76*	27	111	207*	70*	111
Cc1ccc(Nc2nc(N)c([N+](=O)[O-])c(NCc3ccco3)n2)cc1	112	12	11	1	-14	152*	90	-1	99
FC(F)(F)c1cc(N2CCN(Cc3ccccc3)CC2)c2ccccc2n1	84	11	-5	-13	-14	75*[inhibitor]	95	-7	95
CC(C)C(OC(=O)c1cc2sccc2n1C)C(=O)NCC1CCCO1 (stereo unspecified)	-2.0*[inhibitor]	4	-7	-26	13	1.0*[inhibitor]	97	-9	98
CN1CCN(c2nc(-c3ccccc3)nc(-c3ccccc3)c2C#N)CC1	146*	13	-15	22	4	116	122	10	100
Cc1cc(C(=O)NCc2ccc(S(N)(=O)=O)cc2)c(C)o1	107	7	-8	5	-6	105	/	/	/
C[C@@H]1COC(=O)[C@H](CC(=O)OC(C)(C)C)C/C=C\C[C@@H](CC(=O)NCCO)C(=O)N1	/	-2	7	/	26	/	/	/	/
CC(C)[C@H](NC(=O)c1ccc(F)cc1)C(=O)NC1=NCCS1	92	8	3	-7	-2	98	/	/	/
